Rows were chosen to be rich in hits. Some 8.9% of all compounds tested hit in one or more screens of this group.
DRD3 antagonist: qHTS of D3 Dopamine Receptor Antagonist: qHTS; D(3) dopamine receptor (Homo sapiens), P35462; D3R cells, DiscoveRx beta-arrestin luminescence, antagonist mode; hits give low values; max response, negative = inhibition, %; 360,000 tested, 2.5% active; AID 652054, 2013; in the data active = max response below about -50%; inconclusive = no clear call, values can overlap the other calls; also: % is scaled to controls: 0 for no effect and ±100 for the full control effect
Target sequence (P35462 whole entry, looked up): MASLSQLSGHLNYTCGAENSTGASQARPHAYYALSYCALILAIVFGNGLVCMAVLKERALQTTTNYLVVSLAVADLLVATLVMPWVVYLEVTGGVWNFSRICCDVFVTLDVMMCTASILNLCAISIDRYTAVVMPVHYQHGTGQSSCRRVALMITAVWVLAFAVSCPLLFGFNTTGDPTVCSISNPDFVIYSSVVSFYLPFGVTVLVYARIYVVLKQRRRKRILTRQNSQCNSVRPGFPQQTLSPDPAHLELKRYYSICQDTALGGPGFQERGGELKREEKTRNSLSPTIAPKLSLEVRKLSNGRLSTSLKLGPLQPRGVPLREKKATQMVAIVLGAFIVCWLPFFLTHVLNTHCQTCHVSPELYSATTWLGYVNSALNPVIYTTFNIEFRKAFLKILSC
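Cells expressing the human receptor were seeded at 1500 cells/well, incubated overnight at 37 degrees C in 5% CO2, then exposed to library compounds with dopamine controls for 90 minutes at 37 degrees C before luminescent detection.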
MCF10A rerep: A quantitative high throughput screen for small molecules that induce DNA re-replication in MCF 10a normal breast cells. Potency, µM (highest dose often 46.1 µM), for the others: top-dose activity, positive = re-replication, hits mostly activators. AID 624296, 2012. MCF 10A DNA re-replication, Hoechst nuclear intensity, 48 h. 350,000 tested, 2.9% active; also: potency is read from the fitted curve at half-maximal effect; % of control where 0% means no effect; nearly all actives have a fitted effect of over 50% in size
SW480 rereplic: A quantitative high throughput screen for small molecules that induce DNA re-replication in SW480 colon adenocarcinoma cells; AID 624297, 2012; 340,000 tested, 1.8% active; SW480 DNA re-replication, Hoechst DNA content imaging, 48 h; Potency, µM (top dose mostly 46.1 µM), inactives show at the highest dose re-replication activation, hits mostly activators; also: potency is read from the fitted curve at half-maximal effect; % of control where 0% means no effect; nearly all actives have a fitted effect of over 55% in size
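Treated cells incubate 48 hr (37 C, 5% CO2), are stained 40 min with Hoechst, and nuclear fluorescence is enumerated; a rise in nuclei with high DNA signal marks re-replication.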
KB-3-1 tox: qHTS assay for MDR1-selective chemotherapeutics: Primary screen using the parental adenocarcinoma cell KB-3-1; KB-3-1 viability, CellTiter-Glo ATP luminescence, 72 h; Potency, µM (highest dose often 46.1 µM), hits mostly cytotoxic; 400,000 tested, 1.4% active; AID 1347075, 2019; also: potency is read from the fitted curve at half-maximal effect; % is scaled to controls: 0 for no effect and ±100 for the full control effect; nearly all actives have a fitted effect of over 60% in size
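Here the drug-naive KB-3-1 line serves as comparator for MDR sub-line selectivity; cells received compound titrations, 72 h at 37 °C, then CellTiter-Glo readout.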
D3 ag: qHTS of D3 Dopamine Receptor Agonist: qHTS | D3R DiscoveRx beta-arrestin cells, luminescence, 90 min | max activation, % | 410,000 tested, 0.58% active | AID 652048, 2013; in the data active = max activation above about 30%; also: 0% is about no effect
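Agonist-mode cell screen: cells plated at 1500/well and incubated overnight at 37 °C, then exposed to library compounds for 90 min at 37 °C. Detection reagent was added for 30–60 min at room temperature, and luminescence was read.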
KB-V1 MDR tox: qHTS assay for MDR1-selective chemotherapeutics: Primary screen using the drug-selected MDR subline cells KB-V1 | KB-V1 MDR cells viability, CellTiter-Glo, 72 h | AID 1347076, 2019 | Potency, µM (highest dose often 46.1 µM), actives largely listed as cytotoxic | 400,000 tested, 3.4% active; also: potency is read from the fitted curve at half-maximal effect; % is scaled to controls: 0 for no effect and ±100 for the full control effect; nearly all actives have a fitted effect of over 60% in size
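Potencies derive from concentration-effect curves fitted to normalized luminescence (CellTiter-Glo) of KB-V1 cells treated for 72 h at 37 degrees C in phenol-red-free DMEM containing 10% FBS.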
Starred values were filed as active, the others as inactive; i = inactive; ? = inconclusive; . = no result shown; [ ] = remark or other dose. Unless noted, calls follow the shape of the dose curve; as a rule, active = well fitted curve in the direction sought with a large enough effect; inconclusive = small, poorly fitted or top-dose-only effect, or another doubt; inactive = no such curve, though single readings can be large; an effect the other way counts as inactive or inconclusive.

SMILES | DRD3 antagonist | MCF10A rerep | SW480 rereplic | KB-3-1 tox | D3 ag | KB-V1 MDR tox
CC(=O)Nc1cc2c(nc1C)nc(C)n2Cc1ccc(Br)cc1 | -68.5* | -4.6% | -20.5% | i | -2.5 | i
COc1ccc(/C=C/C(=O)NCc2c(C)nn(C)c2C)cc1COc1ccc(Br)cc1 | ? | 3.66µM* | ? | i | -31.4 | i
O=C(C1CCC(Cn2c(=O)c3sccc3n(Cc3cccc(F)c3)c2=O)CC1)N1CCCCC1 (configuration not stated) | . | . | . | ? | -10.1 | ?
Cc1occc1C(=O)Nc1ccc2c(c1)OCCO2 | 2.3 | -1.2% | -2.3% | i | 0.7 | 13µM*
CCCCn1c(SCC(=O)Nc2cc(C(F)(F)F)cc(C(F)(F)F)c2)nnc1C(CC)N(C)C (configuration not stated) | -4.5 | ? | ? | i | 5.1 | 14.6µM*
Cc1ccc(C)c(S(=O)(=O)N2CCN(C(=O)CNC(=O)c3ccc4ccccc4c3)CC2)c1 | ? | ? | ? | ? | -0.9 | 23.1µM*
Cc1ccsc1CN(C)C(=O)CN1C(=O)NC2(CCCc3ccccc32)C1=O (configuration not stated) | 1.2 | ? | -6.1% | i | 4.6 | i
CN(c1ccc(F)cc1)S(=O)(=O)N1CCCC(C(=O)NCc2ccccc2Cl)C1 (configuration not stated) | . | . | . | 16.4µM* | -6.1 | i
COC(=O)c1ccccc1NC(=O)C1(c2cccs2)CCOCC1 | . | . | . | i | 2.9 | i
CCOC(=O)c1c(C)c(C(=O)NCc2ccco2)c(C)n1CC | 3.9 | -1.2% | 2.7% | i | 6.0 | i
O=C1C=C(c2ccc3ccccc3c2)C[C@@H](c2ccc(Cl)cc2)C1 | 2.0 | 28.4% | 0.5% | ? | 6.0 | ?
CCC(=O)c1ccc(OCc2ccc(C(=O)c3ccccc3)cc2)cc1 | 15.0 | -7.2% | 8.9% | ? | 8.0 | 10.3µM*
FC(F)Oc1ccc(-n2cc(-c3ccccc3)[n+]3c2CCCCC3)cc1 | 0.1 | -2.2% | -10.8% | 23.1µM* | -4.8 | i
Cc1cccc(C)c1NC(=O)C(=O)NCC(c1cccnc1)N1CCc2ccccc21 (configuration not stated) | . | . | . | i | 5.9 | ?
O=C(NNC(=S)NC(=O)c1ccccc1[N+](=O)[O-])c1ccccc1Cl | 33.2 | 19.8% | 0.8% | i | 3.9 | i
Cc1ccccc1C(c1ncccc1C)N(C)C(=O)C1CCN(CCOc2ccc(Cl)cc2Cl)CC1 (configuration not stated) | -21.5 | . | . | ? | 19.8 | ?
O=C(NCCN1CCOCC1)c1c(O)nc2ccccn2c1=O | 10.4 | -0.8% | 5.2% | i | 1.1 | i
COc1ccccc1OCCCSc1nc(-c2ccc(C(C)(C)C)cc2)nc2cc(=O)[nH]n12 | . | . | . | i | 30.7* | i
O=C(c1cccc(Cl)c1)n1nc(-c2ccco2)nc1NCc1cccs1 | . | . | . | ? | 4.7 | i
CCOc1ccccc1NC(=O)CSC1=Nc2ccccc2C2=NC(CC(=O)NC3CCCCC3)C(=O)N12 (configuration not stated) | . | . | . | i | 8.4 | i
COCCN1CCc2nc(SCC(=O)Nc3ccc(Br)cc3)[nH]c(=O)c2C1 | . | . | . | i | -20.2 | i
COc1ccc(NC(=O)C2c3ccccc3OCC(=O)N2C2CC2)cc1 (configuration not stated) | -14.2 | . | . | i | 4.2 | ?
Cc1cccc2cc(CN(Cc3nnnn3Cc3ccco3)C3CCCC3)c3nnnn3c12 | 21.9 | ? | 6.4% | i | -5.8 | 11.6µM*
OCC1OC(n2cnc3c(=S)nc[nH]c32)CC1O (configuration not stated) | -4.6 | ? | 4.1% | ? | 1.7 | ?
CCn1c(SCC(=O)c2ccc(Cl)cc2)nnc1-c1ccoc1C | -61.3* | ? | ? | i | -9.3 | i
SMILES | DRD3 antagonist | MCF10A rerep | SW480 rereplic | KB-3-1 tox | D3 ag | KB-V1 MDR tox
Cc1ccc(N/C(N)=N/c2nc(C)cc(C)n2)cc1 | 1.7 | ? | ? | i | 2.9 | ?
CCN(CC)S(=O)(=O)c1cccc(S(=O)(=O)c2cccc(S(=O)(=O)N(CC)CC)c2)c1 | 12.3 | ? | -3.6% | ? | 36.2* | i
O=c1c2c3c(sc2nc(NCCO)n1CCc1ccccc1)CCCCC3 | 6.3 | 4.61µM* | ? | ? | 2.2 | ?
COc1ccc(NC(=O)c2cccc(Oc3ccc([N+](=O)[O-])cc3Cl)c2)cc1 | 0.0 | 6.51µM* | ? | ? | 1.9 | ?
S=C1NCCc2ccccc2C1c1ccccc1Cl (configuration not stated) | -63.9* | 13.4% | 0.8% | i | -2.7 | i
CCOC(=O)C1CCN(Cc2ccc(OC)cc2OC)CC1 | -6.3 | 10.4% | -1.6% | i | -11.0 | ?
CCn1nc(NC(=O)c2ccncc2)c2cc3cccc(C)c3nc21 | 4.4 | 29.3% | -2.8% | i | 26.9 | i
O=C(NCCc1ccc(O)c(O)c1)C1COc2ccccc2O1 (configuration not stated) | 12.6 | 28.2% | ? | i | 92.1* | i
Cc1ccc(Cn2c(CN(C)Cc3ccccc3)nc3c2c(=O)n(C)c(=O)n3C)cc1 | 21.4 | -0.8% | -0.5% | i | -3.8 | i
Cc1cc(C)nc(NC(=O)/C=C/c2ccccc2Cl)c1 | -16.9 | -22.8% | -2.4% | i | 3.0 | ?
O=C(CSc1nc(=O)n(Cc2ccco2)c2c1CCC2)NCc1ccccc1 | . | . | . | i | 12.5 | i
CCCCn1c(SCC(=O)Nc2cc(C)on2)nc2c1c(=O)n(C)c(=O)n2C | 18.7 | 0.9% | -2.1% | i | 6.1 | 14.6µM*
CCCCn1c(=O)nc2n(-c3ccccc3)c3ccccc3cc-2c1=O | -6.8 | -8.1% | -6.6% | ? | 0.2 | 10.3µM*
COc1ccc(CCNS(=O)(=O)c2cccc(C)c2)cc1OC | 10.5 | 2.4% | -2.2% | i | 11.3 | ?
Cc1ccc(/C=N/NC(=O)CSc2nc3ccccc3c(=O)n2-c2ccccc2C)s1 | 22.6 | -35.3% | 0.517µM* | ? | 12.7 | 10.3µM*
Cc1ccc(CSc2nnc(-c3ccc(NC(=O)CCc4ccccc4)cc3)n2C)cc1 | . | . | . | i | . | i
COc1ccc(C(=O)CSc2nnc(-c3cccnc3)n2Cc2ccco2)cc1 | 6.3 | -1.6% | -3.4% | i | 6.0 | i
CC(C)N1CCN(S(=O)(=O)c2ccccc2)CC1 | -16.6 | -4.3% | 0.8% | i | -3.6 | i
CCOC(=O)C1CCN(CC(C)(C)NS(=O)(=O)c2ccc(Cl)cc2)CC1 | -17.2 | 14.6µM* | 9.9% | i | -11.2 | i

Screening data deposited in PubChem BioAssay by National Center for Advancing Translational Sciences (NCATS).
